{"source": "PubChem BioAssay (NCATS)", "note": "Inconclusive results are not listed. Unmarked numbers belong to inactive results. Calls of active or inactive are those of the source. Calls follow the shape of the dose curve; as a rule, active = well fitted cell-killing curve with a large enough effect; inconclusive = small, poorly fitted or top-dose-only effect, or effect the other way; inactive = flat fitted curve, though single readings scatter. % is scaled to controls: 0 for no effect and ±100 for the full control effect; potency is read from the fitted curve at half-maximal effect."}
{"tested_on": "Tov-21-G", "test": "Primary qHTS to identify gynecologic anti-cancer compounds using libraries of approved drugs and bioactive compounds (AID 1345084); also: nearly all actives have a fitted effect of over 55% in size", "conditions": "Gynecologic cancer cell panel viability, ATPlite luminescence, 48 h; series mostly up to 57.5 µM; activity change, negative = cytotoxicity: at the top concentration", "outline": "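Five-concentration response, 48 h; readout is ATP-driven luciferase luminescence.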"}
{"smiles": "CC(=O)O[C@H]1[C@@H](O)[C@H](O[C@H]2[C@@H]3C=CO[C@@H](O[C@H]4O[C@@H](CO)[C@H](O)[C@@H](O)[C@@H]4O)[C@@H]3[C@@]3(CO)O[C@@H]23)O[C@@H](C)[C@@H]1OC(=O)/C=C/c1ccccc1", "activity change, negative = cytotoxicity": "0.257% [at 25.3 µM]"}
{"smiles": "COc1cc(OC)cc(C(=O)Nc2ccc(Cl)c(-c3nc4ccc(N(C)C)cc4[nH]3)c2)c1", "activity change, negative = cytotoxicity": "3.85%"}
{"smiles": "CC(=O)OC1C(O)C2C(C)C3=CC(=O)OC3(O)CC2C2(C)CCCC(C)(CO)C12", "note": "(centres undefined)", "activity change, negative = cytotoxicity": "-6.2% [at 25.3 µM]"}
{"smiles": "CC/C=C\\CCO[C@@H]1O[C@H](CO[C@@H]2OC[C@H](O)[C@H](O)[C@H]2O)[C@@H](O)[C@H](O)[C@H]1O", "activity change, negative = cytotoxicity": "-0.174% [at 38.5 µM]"}
{"smiles": "O=C(O)/C=C/c1ccc(-c2ccc(O)c(C34CC5CC(CC(C5)C3)C4)c2)cc1", "Potency": "0.794 µM (active)"}
{"smiles": "O=C(CO)[C@@H](O)[C@H](O[C@@H]1O[C@H](CO)[C@H](O)[C@H](O)[C@H]1O)[C@H](O)CO", "activity change, negative = cytotoxicity": "-3.18%"}
{"smiles": "C=C1[C@H](OC(C)=O)[C@H]2[C@@H](OC(C)=O)[C@](C)(OC(C)=O)C[C@]2(OC(C)=O)C(=O)[C@H](C)/C=C/C(C)(C)C(=O)[C@H](OC(=O)C(C)CC)[C@H]1OC(C)=O", "note": "(some centres undefined)", "activity change, negative = cytotoxicity": "2.03% [at 25.3 µM]"}
{"smiles": "COC(=O)CC(O)CC(O)/C=C/c1c(C)ccc2c1C(O)CC(C)C2", "note": "(centres undefined)", "activity change, negative = cytotoxicity": "-5.58% [at 38.5 µM]"}
{"smiles": "C=C[C@]1(C)C=C2CCC3C(C)(CCC[C@@]3(C)C(=O)O)C2CC1", "note": "(some centres undefined)", "activity change, negative = cytotoxicity": "5.54% [at 38.5 µM]"}
{"smiles": "C=CC/C=C\\C/C=C\\CCCCCCCc1cccc(O)c1C(=O)O", "activity change, negative = cytotoxicity": "5.83% [at 38.5 µM]"}
{"smiles": "CC(=O)OC1C(OC(=O)c2ccccc2)C2C(C)(C)CC(=O)CC2(C)C23CCC(C)(C2)C(O)CC13", "note": "(centres undefined)", "activity change, negative = cytotoxicity": "10.9% [at 25.3 µM]"}
{"smiles": "Cc1cc(Nc2ccc(NC(=O)c3ccc(Nc4ccnc5ccccc45)cc3)cc2)nc(N)n1", "Potency": "10 µM (active)"}
{"smiles": "CC(=O)OC1C[C@]2(C)C(O)CC(C)=C[C@H](OC(=O)c3ccc(O)cc3)C2[C@]1(O)C(C)C", "note": "(some centres undefined)", "activity change, negative = cytotoxicity": "-0.806% [at 25.3 µM]"}
{"smiles": "C=C(CO)C12OC1C1(C)C(=CC2=O)C(O)C(O)CC1C", "note": "(centres undefined)", "activity change, negative = cytotoxicity": "-0.074%"}
{"smiles": "COC1CC(O[C@H]2CC[C@@]3(C)C(CCC4C3[C@H](OC(C)=O)[C@@H](OC(=O)/C=C/c3ccccc3)[C@]3(C)C(C(C)=O)CC[C@]43O)C2)OC(C)C1OC1CC(OC)C(OC2CC(OC)C(OC3OC(C)C(OC4OC(CO)C(O)C(O)C4O)C(OC)C3O)C(C)O2)C(C)O1", "note": "(some centres undefined)", "activity change, negative = cytotoxicity": "6.44% [at 6.55 µM]"}
{"smiles": "CC1(C)CC[C@]2(C(=O)O)[C@H](O)C[C@]3(C)C(=CCC4[C@@]5(C)CC[C@H](O[C@@H]6O[C@H](CO[C@@H]7OC[C@H](O)[C@H](O)[C@H]7O[C@@H]7OC[C@@H](O)[C@H](O)[C@H]7O)[C@@H](O)[C@H](O)[C@H]6O[C@@H]6O[C@H](CO)[C@@H](O)[C@H](O)[C@H]6O)C(C)(C)C5CC[C@]43C)[C@@H]2C1", "note": "(some centres undefined)", "activity change, negative = cytotoxicity": "-13.8% [at 11.6 µM]"}
{"smiles": "C/C=C1\\[C@H](OC2OC(COC3OC(CO)C(O)C(O)C3O)C(O)C(O)C2O)OC=C(C(=O)OC)[C@H]1CC(=O)OCCc1ccc(O)cc1", "note": "(some centres undefined)", "activity change, negative = cytotoxicity": "14.6% [at 25.3 µM]"}
{"smiles": "CC1(C)CC[C@]2(C(=O)OC3OC(CO)C(O)C(O)C3O)CC[C@]3(C)C(=CCC4[C@@]5(C)CC[C@H](OC6OC(C(=O)O)C(O)C(OC7OC(CO)C(O)C(O)C7O)C6O)C(C)(C)C5CC[C@]43C)C2C1", "note": "(some centres undefined)", "activity change, negative = cytotoxicity": "-2.48% [at 11.6 µM]"}
{"smiles": "CC1(C)CC[C@]2(C(=O)O[C@@H]3O[C@H](CO)[C@@H](O)[C@H](O)[C@H]3O)CC[C@]3(C)C(=CCC4[C@@]5(C)CC[C@H](O[C@@H]6O[C@H](C(=O)O)[C@@H](O)[C@H](O)[C@H]6O)C(C)(C)C5CC[C@]43C)C2C1", "note": "(some centres undefined)", "activity change, negative = cytotoxicity": "5.62% [at 11.6 µM]"}
{"smiles": "CN(C)CCn1cc(S(=O)(=O)c2cccc(F)c2)c2cccnc21", "activity change, negative = cytotoxicity": "-2.63%"}
{"smiles": "CC1=C(C(=O)O)/C(=C\\CO[C@@H]2O[C@H](CO)[C@@H](O)[C@H](O)[C@H]2O)C(OC(=O)/C=C/c2ccc(O)cc2)C1", "note": "(some centres undefined)", "activity change, negative = cytotoxicity": "2.32% [at 25.3 µM]"}
{"smiles": "C[C@H](NC(c1cccc(C[P+](=O)O)c1)[C@H](C)O)c1ccc(Cl)c(Cl)c1", "note": "(some centres undefined)", "activity change, negative = cytotoxicity": "-35.3%"}
{"smiles": "C=C[C@H]1[C@H](O[C@@H]2O[C@H](CO)[C@@H](O)[C@H](O)[C@H]2O)OC=C(C(=O)OC)[C@H]1C[C@@H]1c2cc(O)c(O)cc2CCN1C(C)=O", "activity change, negative = cytotoxicity": "0.756% [at 25.3 µM]"}
{"smiles": "C=CC(C)(C)c1[nH]c2ccccc2c1C[C@@H]1NC(=O)[C@H](Cc2c[nH]c3ccccc23)NC1=O", "activity change, negative = cytotoxicity": "2.09% [at 25.3 µM]"}
{"smiles": "C=C1C(=O)O[C@@H]2/C=C(\\C)C(=O)/C=C/[C@](C)(O)C[C@@H](OC(=O)C(C)C)[C@@H]12", "Potency": "3.98 µM (active)"}
{"smiles": "O=C(Nc1ccc(-c2ccncc2)cc1)N[C@H](CO)c1ccccc1", "activity change, negative = cytotoxicity": "1.51%"}
{"smiles": "CC[C@@](C)(Nc1ccnc(-c2c[nH]c3ncccc23)n1)C(=O)NCC(F)(F)F", "activity change, negative = cytotoxicity": "-0.368%"}
{"smiles": "COC(=O)CCC(=O)OC[C@]1(C)CCC[C@@]2(C)C3CC[C@]4(C)C=CC3(CCC12)C4", "note": "(some centres undefined)", "activity change, negative = cytotoxicity": "-0.0191% [at 25.3 µM]"}
{"smiles": "C=C1CCC2C(C)(C)C(O)CCC2(C)C1CCC(C)CCO", "note": "(centres undefined)", "activity change, negative = cytotoxicity": "-2.27% [at 38.5 µM]"}
{"smiles": "C[C@@H]1O[C@@H](O[C@H]2[C@H](O)[C@@H](C(=O)O)O[C@@H](O[C@H]3CC[C@@]4(C)C(CC[C@]5(C)C4CC=C4C6CC(C)(C)CC[C@]6(C(=O)O)CC[C@]45C)C3(C)C)[C@@H]2O[C@@H]2OC[C@@H](O)[C@H](O)[C@H]2O)[C@H](O)[C@H](O)[C@H]1O", "note": "(some centres undefined)", "activity change, negative = cytotoxicity": "13.2% [at 11.6 µM]"}
{"smiles": "O=C(O)CC(=O)OC[C@H]1O[C@@H](Oc2ccc3c(c2)OC[C@H]2c4cc5c(cc4O[C@@H]32)OCO5)[C@H](O)[C@@H](O)[C@@H]1O", "activity change, negative = cytotoxicity": "-3.74% [at 25.3 µM]"}
{"smiles": "C[C@@H]1O[C@@H](O[C@H]2[C@H](O)[C@@H](O[C@@H]3O[C@H](CO)[C@@H](O)[C@H](O[C@@H]4O[C@H](CO)[C@@H](O)[C@H](O)[C@H]4O)[C@H]3O)[C@H](O[C@H]3CC[C@@]4(C)C(=CC[C@@H]5C4CC[C@@]4(C)C5C[C@@H]5OC6(CC[C@@](C)(CO[C@@H]7O[C@H](CO)[C@@H](O)[C@H](O)[C@H]7O)O6)[C@@H](C)[C@@H]54)C3)O[C@@H]2CO)[C@H](O)[C@H](O)[C@H]1OC1OC(CO)C(O)C(O)C1O", "note": "(some centres undefined)", "activity change, negative = cytotoxicity": "-0.0744% [at 6.55 µM]"}
{"smiles": "C[C@@H]1[C@H]2[C@H](O[C@@H]3O[C@H](CO)[C@@H](O)[C@H](O)[C@H]3O)OC=C(C(=O)O)[C@H]2C[C@@H]1O", "activity change, negative = cytotoxicity": "-0.114% [at 38.5 µM]"}
{"smiles": "CC(C)(F)C[C@@H](N[C@@H](c1ccc(-c2ccc(S(C)(=O)=O)cc2)cc1)C(F)(F)F)C(=O)NC1(C#N)CC1", "activity change, negative = cytotoxicity": "6.26%"}
{"smiles": "CC1=CC2/C=C(\\C)CC[C@@H](O)[C@@H](O)[C@@H]3O[C@@H]3C(=O)[C@]23C(=O)N[C@@H](CC(C)C)[C@@H]3[C@@H]1C", "note": "(some centres undefined)", "activity change, negative = cytotoxicity": "10% [at 25.3 µM]"}
{"smiles": "Cc1ccc(-c2c(C(=O)CF)n(CCCO)c3ncnc(N)c23)cc1", "activity change, negative = cytotoxicity": "-1.63%"}
{"smiles": "C=C1C(O)C[C@@H]2C(C(=O)O)=CO[C@@H](O[C@@H]3O[C@H](CO)[C@@H](O)[C@H](O)[C@H]3OC(=O)c3ccc(O)cc3)[C@H]12", "note": "(some centres undefined)", "activity change, negative = cytotoxicity": "-1.26% [at 25.3 µM]"}
{"smiles": "Cc1ccc(F)cc1C(=O)Nc1ccc(C(=O)N2Cc3cccn3Cc3ccccc32)c(Cl)c1", "activity change, negative = cytotoxicity": "0.665%"}
{"smiles": "O=C(CCc1ccccc1)N1CCC(O)(Cn2cnc3cc(Cl)ccc3c2=O)CC1", "activity change, negative = cytotoxicity": "10.2%"}
